Assay [1] can be described thus: ATG_GLI_CIS: Attagene CIS-FACTORIAL HepG2 Assay for human Zinc Finger Protein GLI1 (AID 2282945). The note with it: HepG2, Attagene cis-factorial reporter mRNA, GLI element; actives raise or lower the signal. An outline of the steps: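 HepG2 cells transiently transfected with cis-promoter multiplexed reporter units report endogenous transcription factor activity. After 24 h chemical exposure, reporter mRNA was quantified by RT-PCR, 6-FAM labelling, HpaI digestion and capillary electrophoresis, with bidirectional fitting against DMSO.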

In assay [2] the target is Bile acid receptor (Homo sapiens) (UniProt Q96RI1). Nature of the assay: ATG_IR1_CIS: Attagene CIS-FACTORIAL HepG2 Assay for human Nuclear Receptor Subfamily 1 Group H Member 4 (NR1H4), IR1 submotif (AID 2282946). The conditions noted are these: IR1 reporter transcription, actives raise or lower the signal. An outline of the steps: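 Readout: reporter transcript levels by RT-PCR with fluorescent capillary electrophoresis, from HepG2 cells transiently transfected with multiplexed cis-regulated reporters and dosed 24 h. Gain- or loss-of-signal fitted versus DMSO negative control.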

Assay [3] in a line: ATG_GRE_CIS: Attagene CIS-FACTORIAL HepG2 Assay for human Glucocorticoid Response Elements (GRE) (AID 2282947). The conditions noted are these: HepG2 GRE cis-reporter, Attagene multiplex mRNA; actives raise or lower the signal. The method in brief: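 Cells (HepG2) bearing transfected cis-promoter reporter transcription units were treated with chemical for 24 hours. Reporter mRNA was measured via RT-PCR with capillary electrophoresis, and activity was fitted in both directions relative to DMSO.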

Assay [4] in a line: ATG_ISRE_CIS: Attagene CIS-FACTORIAL HepG2 Assay for human Interferon Regulatory Factor 1 (IRF1) binding to an Interferon-Stimulated Response Element (ISRE) (AID 2282948). The conditions noted are these: HepG2 ISRE cis-reporter (Attagene), mRNA transcription readout; actives raise or lower the signal. The method in brief:
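Signal reflects induction or loss of ISRE-linked reporter mRNA in transiently transfected HepG2 cells after a 24 h treatment, detected by fluorescent RT-PCR fragments on capillary electrophoresis and normalised to DMSO.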

Assay [5] can be described thus: ATG_M_32_CIS: Attagene CIS-FACTORIAL HepG2 Assay for M32 Transcription Factor (Internal Marker) (AID 2282949).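 Also: background control marker of the multiplexed CIS panel rather than a real target.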 The note with it: HepG2 Attagene cis-factorial M32 reporter, mRNA; actives raise or lower the signal. An outline of the steps:
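HepG2 human liver cells transiently transfected with cis-promoter-driven multiple reporter transcription units, dosed 24 h. Reporter mRNA quantified by RT-PCR, FAM-labelled primer extension, HpaI digest and capillary electrophoresis; bidirectional fit versus DMSO baseline.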

Assay [6] is described as follows: ATG_M_06_CIS: Attagene CIS-FACTORIAL HepG2 Assay for M06 Transcription Factor (Internal Marker) (AID 2282950). The conditions noted are these: HepG2 Attagene CIS-FACTORIAL M06 internal marker reporter; actives raise or lower the signal. The method in brief:
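HepG2 liver cells, 24 h exposure. Reporter transcripts from transfected cis-element constructs quantified by RT-PCR/capillary electrophoresis fluorescence. Bidirectional curve fit against DMSO.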

For assay [7], the target named is Hypoxia-inducible factor 1-alpha (Homo sapiens) (UniProt Q16665). Nature of the assay: ATG_HIF1a_CIS: Attagene CIS-FACTORIAL HepG2 Assay for human Hypoxia Inducible Factor 1 (HIF1A) (AID 2282951). The note with it: HepG2 Attagene cis-factorial HIF1a reporter transcription; actives raise or lower the signal. The method in brief: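 Transient MRTU transfection of human HepG2 liver cells, 24 h compound treatment, then total RNA isolation, oligo(dT) reverse transcription, PCR amplification, fluorescent labelling and capillary electrophoresis of reporter fragments. Gain or loss relative to DMSO.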

The target of assay [8] is Hepatocyte nuclear factor 6 (Homo sapiens) (UniProt Q9UBC0). The assay can be described thus: ATG_HNF6_CIS: Attagene CIS-FACTORIAL HepG2 Assay for human Hepatocyte Nuclear Factor 6 (HNF6) (AID 2282952). The note with it: HepG2 Attagene cis-factorial HNF6 reporter transcription; actives raise or lower the signal. An outline of the steps: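 Endogenous factor activity read in transiently transfected HepG2 via promoter-regulated reporter transcripts. RNA harvested 24 h post-dosing, reverse-transcribed, PCR-amplified, FAM-labelled, HpaI-digested and resolved by capillary electrophoresis; fitted in both directions against DMSO.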

Assay [9] concerns the target Heat shock factor protein 1 (Homo sapiens) (UniProt Q00613). Nature of the assay: ATG_HSE_CIS: Attagene CIS-FACTORIAL HepG2 Assay for human Heat Shock Transcription Factor 1 (HSE) (AID 2282953). The note with it: HepG2 HSE cis-reporter, Attagene RNA transcription; actives raise or lower the signal. An outline of the steps:
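Endogenous transcription factor activity captured via cis-promoter reporter units transfected into HepG2; treatment lasted 24 h. Fluorescence intensity of reporter fragments analysed with bidirectional curve fitting, DMSO baseline.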

Assay [10] is described as follows: ATG_MRE_CIS: Attagene CIS-FACTORIAL HepG2 Assay for human Metal Responsive Element (MRE) (AID 2282954). The note with it: HepG2 MRE cis-reporter transcription, Attagene multiplex; actives raise or lower the signal. An outline of the steps:
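Cells were transfected with cis-promoter reporter transcription units, then dosed for 24 h. RNA was reverse-transcribed, amplified, fluorescently labelled and resolved by capillary electrophoresis, and activity was fitted in both directions relative to DMSO.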

The source made the active and inactive calls. The calls were made as follows: active = hit-call score of the fitted dose curve at least 0.9, where 1 is the maximum; inactive = score below 0.9.

Heat shock factor protein 1 (Homo sapiens), sequence (Q00613 whole entry, looked up, the tested form may be a part): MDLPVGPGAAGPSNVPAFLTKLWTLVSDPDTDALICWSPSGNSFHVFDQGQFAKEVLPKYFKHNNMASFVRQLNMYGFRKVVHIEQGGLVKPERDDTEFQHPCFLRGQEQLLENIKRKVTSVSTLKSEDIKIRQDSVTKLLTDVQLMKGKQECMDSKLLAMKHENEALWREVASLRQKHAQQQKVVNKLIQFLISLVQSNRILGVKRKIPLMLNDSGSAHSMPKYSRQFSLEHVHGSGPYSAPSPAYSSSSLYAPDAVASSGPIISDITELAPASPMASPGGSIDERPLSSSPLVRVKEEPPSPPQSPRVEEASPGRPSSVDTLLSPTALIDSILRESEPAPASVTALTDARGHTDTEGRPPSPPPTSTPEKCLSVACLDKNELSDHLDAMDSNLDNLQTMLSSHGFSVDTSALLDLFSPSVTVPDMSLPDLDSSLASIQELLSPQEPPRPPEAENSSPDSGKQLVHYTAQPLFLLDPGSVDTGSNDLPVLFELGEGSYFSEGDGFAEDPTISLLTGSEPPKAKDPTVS
Hepatocyte nuclear factor 6 (Homo sapiens), sequence (Q9UBC0 whole entry, looked up): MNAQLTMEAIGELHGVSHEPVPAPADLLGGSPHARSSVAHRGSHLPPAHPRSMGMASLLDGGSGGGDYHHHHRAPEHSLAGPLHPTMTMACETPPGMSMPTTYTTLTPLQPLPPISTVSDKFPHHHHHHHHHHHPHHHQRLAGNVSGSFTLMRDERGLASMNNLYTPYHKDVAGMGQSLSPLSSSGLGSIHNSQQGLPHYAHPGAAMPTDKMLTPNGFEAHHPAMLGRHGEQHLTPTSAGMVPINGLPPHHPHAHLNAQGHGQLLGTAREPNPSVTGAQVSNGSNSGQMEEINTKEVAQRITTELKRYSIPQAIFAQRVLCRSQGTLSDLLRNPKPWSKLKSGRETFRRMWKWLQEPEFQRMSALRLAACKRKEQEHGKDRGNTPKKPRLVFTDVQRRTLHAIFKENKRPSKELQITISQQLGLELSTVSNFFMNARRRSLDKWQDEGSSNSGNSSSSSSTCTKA
Hypoxia-inducible factor 1-alpha (Homo sapiens), sequence (Q16665 whole entry, looked up, the tested form may be a part): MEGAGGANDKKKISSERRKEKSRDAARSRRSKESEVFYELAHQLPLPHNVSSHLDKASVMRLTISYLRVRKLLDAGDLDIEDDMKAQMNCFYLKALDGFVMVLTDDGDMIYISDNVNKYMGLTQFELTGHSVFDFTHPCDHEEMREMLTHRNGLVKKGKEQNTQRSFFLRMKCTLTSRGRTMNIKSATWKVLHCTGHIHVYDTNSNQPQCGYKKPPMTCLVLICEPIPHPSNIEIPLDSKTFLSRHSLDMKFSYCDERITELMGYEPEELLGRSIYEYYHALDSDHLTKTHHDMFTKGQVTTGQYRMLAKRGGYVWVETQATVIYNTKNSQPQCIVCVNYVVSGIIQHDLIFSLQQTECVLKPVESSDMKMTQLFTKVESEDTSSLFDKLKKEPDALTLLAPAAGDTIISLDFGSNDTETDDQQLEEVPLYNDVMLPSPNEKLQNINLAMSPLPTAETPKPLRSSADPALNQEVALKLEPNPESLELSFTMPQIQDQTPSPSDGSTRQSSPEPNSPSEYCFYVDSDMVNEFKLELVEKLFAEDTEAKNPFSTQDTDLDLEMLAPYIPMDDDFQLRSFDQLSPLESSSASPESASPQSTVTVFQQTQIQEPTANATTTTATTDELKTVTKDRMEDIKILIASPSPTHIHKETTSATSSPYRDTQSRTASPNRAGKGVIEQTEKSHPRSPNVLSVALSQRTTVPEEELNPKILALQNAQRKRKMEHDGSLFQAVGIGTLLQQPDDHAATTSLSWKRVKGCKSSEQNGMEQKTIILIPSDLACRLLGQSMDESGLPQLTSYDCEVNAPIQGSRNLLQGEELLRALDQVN
Bile acid receptor (Homo sapiens), sequence (Q96RI1 whole entry, looked up): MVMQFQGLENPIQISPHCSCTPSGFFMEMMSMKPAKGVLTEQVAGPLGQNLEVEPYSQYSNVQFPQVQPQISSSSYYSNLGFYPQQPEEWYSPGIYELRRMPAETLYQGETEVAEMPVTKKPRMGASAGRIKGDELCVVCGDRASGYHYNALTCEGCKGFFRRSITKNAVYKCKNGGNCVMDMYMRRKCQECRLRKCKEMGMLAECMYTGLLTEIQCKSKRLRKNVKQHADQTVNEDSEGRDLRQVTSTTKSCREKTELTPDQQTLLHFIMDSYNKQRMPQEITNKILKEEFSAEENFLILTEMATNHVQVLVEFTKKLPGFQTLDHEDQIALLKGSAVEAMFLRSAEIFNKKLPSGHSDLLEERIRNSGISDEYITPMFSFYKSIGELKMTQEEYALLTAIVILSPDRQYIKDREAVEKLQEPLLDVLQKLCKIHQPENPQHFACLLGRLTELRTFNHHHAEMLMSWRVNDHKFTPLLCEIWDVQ

On to `CC(C)OB(OC(C)C)OC(C)C`, for which the result in [1], in [2], in assay [3], in [4], in [5] and in assay [6] was inactive. The molecule was classed as inactive in assay [7], in assay [8], in assay [9] and in assay [10].

`CCC=C(C)C=O`: the call in assay [1], in [2], in assay [3], in [4], in assay [5] and in assay [6] was inactive. The molecule was called inactive in [7], in assay [8], in [9] and in assay [10].

Regarding `CCCCCC1CCC(=O)O1` (stereo not given), the result in [1], in assay [2], in assay [3], in assay [4], in [5] and in assay [6] was inactive. The molecule was classed as inactive in assay [7], in [8], in assay [9] and in assay [10].

In the case of `CC(C)C(=O)OCC=Cc1ccccc1`, the molecule was called inactive in assay [1], in [2], in assay [3], in assay [4], in [5] and in assay [6]. Besides, the molecule was classed as inactive in assay [7], in [8], in assay [9] and in assay [10].

`O=S(=O)(O)c1cc(S(=O)(=O)O)c2c(N=Nc3ccccc3)c(O)ccc2c1`: the outcome in [1], in [2], in assay [3], in assay [4], in assay [5] and in assay [6] was inactive. In addition, the result in assay [7], in assay [8], in assay [9] and in [10] was inactive.

For the molecule `[Cl][Dy]([Cl])[Cl]`, the outcome in [1], in [2], in [3], in assay [4], in assay [5] and in assay [6] was inactive. The call in [7], in assay [8], in [9] and in assay [10] was inactive.

Turning to `CC(C)CCOC(=O)CC(C)C`, the call in assay [1], in [2], in assay [3], in assay [4], in assay [5] and in [6] was inactive. In addition, the molecule was called inactive in assay [7], in assay [8], in [9] and in assay [10].

`CCOCC(C)O` (stereo not given): the molecule was classed as inactive in [1], in assay [2], in assay [3], in assay [4], in [5] and in assay [6]. For the same molecule, the molecule was called inactive in assay [7], in assay [8], in [9] and in [10].

Take `CCCc1ccc(O)cc1`: the result in assay [1], in assay [2], in assay [3], in assay [4], in assay [5] and in assay [6] was inactive. For the same molecule, the call in assay [7], in [8], in assay [9] and in assay [10] was inactive.

In the case of `CN(C)c1ccc(C=O)cc1`, the molecule was classed as inactive in [1], in [2], in assay [3], in assay [4], in assay [5] and in [6]. Also, the molecule was called inactive in assay [7], in [8], in assay [9] and in assay [10].

For `OC[C@H]1O[C@@H](O[C@H]2[C@H](O)[C@@H](O)[C@H](O)O[C@@H]2CO)[C@H](O)[C@@H](O)[C@H]1O`, the outcome in assay [1], in [2], in [3], in assay [4], in assay [5] and in assay [6] was inactive. The call in assay [7], in assay [8], in assay [9] and in [10] was inactive.

For the molecule `C=CCOC(=O)/C=C\C(=O)OCC=C`, the outcome in assay [1], in [2], in assay [3], in [5] and in assay [6] was inactive. For the same molecule, the AC50 is 19.7 µM (active) in assay [4]; 18.6 µM (active) in assay [7]; 28 µM (active) in [8]; 164 µM (active) in assay [9]; 39.5 µM (active) in [10].

On to `CC1COC(=O)O1` (stereo not given), for which the outcome in assay [1], in assay [2], in assay [3], in [4], in assay [5] and in assay [6] was inactive. The outcome in assay [7], in assay [8], in assay [9] and in assay [10] was inactive.

As to `CC(=O)CC(=O)N(C)C`, the molecule was called inactive in assay [1], in [2], in [3], in assay [4], in assay [5] and in assay [6]. Besides, the result in assay [7], in [8], in assay [9] and in [10] was inactive.

In the case of `O=C1CCC(=O)N1`, the outcome in assay [1], in assay [2], in assay [3], in [4], in assay [5] and in assay [6] was inactive. Also, the molecule was classed as inactive in assay [8], in [9] and in [10]. Moreover, the AC50 in [7] is 28.2 µM (active).

On to `CCC(C)(C)c1cc(O)c(C(C)(C)CC)cc1O`, for which the concentration at half-maximal activity (AC50) in [1] was 6.82 µM (active); in assay [2] it was 24.2 µM (active); in assay [3], 24.8 µM (active); in assay [4], 20.2 µM (active); in assay [7], 10.7 µM (active); in assay [8], 30 µM (active). Further, the AC50 in [9] is 49.3 µM (active); in assay [10], 16.2 µM (active). Also, the result in [5] and in assay [6] was inactive.

For the molecule `c1ccc(Cc2ccccc2)cc1`, the outcome in [1], in [2], in assay [3], in assay [4], in [5] and in assay [6] was inactive. Also, the outcome in [7], in assay [8], in assay [9] and in [10] was inactive.

With `CCCCC/C=C\C=C\C(=O)OCC`, the AC50 is 64 µM (active) in assay [1]; 79.6 µM (active) in assay [2]; 56.3 µM (active) in [4]; 78.5 µM (active) in assay [7]; 46.7 µM (active) in assay [9]; 55.1 µM (active) in [10]. The result in [3], in assay [5], in assay [6] and in [8] was inactive.

Turning to `C=C/C(C)=C/C/C=C(\C)CCC=C(C)C`, the molecule was classed as inactive in assay [1], in [2], in [3], in assay [4], in assay [5] and in assay [6]. In addition, the molecule was classed as inactive in assay [7], in assay [8], in assay [9] and in [10].

For the molecule `CCC(C)(CCCC(C)C)OC(C)=O` (stereo not given), the molecule was called inactive in assay [1], in [2], in assay [3], in assay [4], in assay [5] and in assay [6]. Further, the molecule was classed as inactive in assay [7], in assay [8], in assay [9] and in assay [10].

Take `c1ccc2c(c1)-c1ccc3ccc4cccc5cc-2c1c3c45`: the outcome in assay [1], in assay [2], in assay [3], in [4], in assay [5] and in assay [6] was inactive. The call in assay [8], in assay [9] and in [10] was inactive. Moreover, in [7], the AC50 is 0.0166 µM (active).

As to `O=c1cc[nH]cc1`, the call in [1], in [2], in assay [3], in assay [4], in assay [5] and in assay [6] was inactive. In addition, the molecule was called inactive in [7], in assay [8], in assay [9] and in assay [10].

Turning to `CC1=CC(C)C(C=O)C(C)C1` (stereo not given) (tested in a mixture with another compound), the call in [1], in assay [2], in assay [3], in [4], in [5] and in assay [6] was inactive. In addition, the result in assay [7], in [8], in [9] and in assay [10] was inactive.

Consider `C=CCOCC(O)CO` (stereo not given), for which the molecule was called inactive in assay [1], in assay [2], in [3], in assay [4], in assay [5] and in [6]. Besides, the molecule was classed as inactive in assay [7], in assay [8], in assay [9] and in [10].
